Values without a mark were called inactive. No rule for the calls is given here.
What follows are molecules tested against Pantothenate synthetase (Mycobacterium tuberculosis (strain ATCC 25618 / H37Rv)) (UniProt P9WIL5) (assay: Recombinant Mtb pantothenate synthetase (PanC) inhibitors, coupled enzyme, confirmatory (AID 375;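 also: 0% = full reaction with vehicle and 100% = no enzyme background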)). Conditions: coupled enzyme assay; at 10 µM, active compounds read high.
Pantothenate synthetase (Mycobacterium tuberculosis (strain ATCC 25618 / H37Rv)), sequence (P9WIL5 whole entry, looked up): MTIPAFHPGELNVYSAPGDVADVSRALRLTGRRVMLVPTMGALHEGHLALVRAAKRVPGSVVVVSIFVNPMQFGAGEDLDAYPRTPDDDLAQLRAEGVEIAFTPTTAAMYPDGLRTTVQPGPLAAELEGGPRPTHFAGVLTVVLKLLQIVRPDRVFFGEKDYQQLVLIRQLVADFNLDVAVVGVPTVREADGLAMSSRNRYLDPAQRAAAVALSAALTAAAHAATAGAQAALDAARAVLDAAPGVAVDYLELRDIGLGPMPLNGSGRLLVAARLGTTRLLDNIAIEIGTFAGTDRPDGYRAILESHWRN

SMILES	inhibition [%]
Cc1ccc(S(=O)(=O)NCC(=O)N(CC(=O)NCc2ccccc2)CC2CCCO2)cc1 (centres undefined)	2
CCOC(=O)CNC(=O)CSc1nc(N(C)C)nc(N2CCOCC2)n1	6
O=C(CSc1nc2ccccc2o1)Nc1ccccc1	0
CCN(c1ccc2c(c1)OCO2)S(=O)(=O)c1cc(Br)cc2c1N(C(=O)C1CC1)CC2	0
Nc1ncnc2oc(-c3ccco3)c(-c3ccco3)c12	2
CCOC(=O)N1CCC(Nc2nc3ccccc3n3cnnc23)CC1	10
CCCCOC(=O)C1=C(C)Nc2ncnn2C1c1cccc(OC)c1OC (centres undefined)	8
CN(C)c1cccc(NC(=O)CCc2ccccc2)c1	0
CCCS(=O)(=O)NCCc1cc2cc(C)c(C)cc2[nH]c1=O	0
CC(C)N(C(=O)N1CCC(c2nc(-c3ccncc3)no2)CC1)C(C)C	0
Cc1ccc2nc(-c3ccc(S(=O)(=O)N4CCOCC4)cc3)cn2c1	0
CCOC(=O)C(CCc1nnc(N)s1)C(=O)OCC	4
CNC(=O)c1ccc(N(Cc2ccccc2C)S(C)(=O)=O)cc1	7
CCn1c(SCC(=O)N2CCN(c3ccc(Cl)cc3)CC2)nc2ccccc2c1=O	0
COc1nc(OC)nc(N2CCC(NC(=O)C(Cc3ccc(C(C)C)cc3)NC(C)=O)CC2)n1 (centres undefined)	5
CN(C)CCCN1c2ccccc2Sc2ccc(Cl)cc21	0
COC(=O)C1=C(N)Oc2cc(C)n(Cc3ccncc3)c(=O)c2C1c1cccnc1 (centres undefined)	0
CC1=Nn2c(nnc2-c2cc(-c3ccccc3)n[nH]2)SC1	0
CC1(C)CC(=O)C2=C(C1)NC(=O)CC2C(=O)NCc1ccc(F)cc1 (centres undefined)	0
CCc1nnc(NC(=O)CSc2nnc3scc(-c4ccc(C)cc4)n23)s1	0

SMILES	inhibition [%]
O=[n+]1c2c(n([O-])c3c1CCCC3)CCCC2	0
O=C(CCNNC(=O)c1ccncc1)NCc1ccccc1	0
O=C(O)Cn1nc2ccccc2n1	0
CCOc1ccc2cc(C#N)c(SCC(=O)N3CCCC3)nc2c1	0
CCCOc1ccc(C2C(C(=O)c3ccc(C)o3)=C(O)C(=O)N2Cc2cccnc2)cc1 (centres undefined)	10
CCn1ncc(C2=NOC(C(=O)NCc3ccc(Cl)cc3)C2)c1C (centres undefined)	0
CN(CC(=O)O)S(=O)(=O)c1cc(Cl)ccc1Cl	1
COc1ccccc1N1CCN(C(=O)c2oc3cc(C)c(C)cc3c2C)CC1	0
O=C(Nc1nnc(-c2ccc(Cl)cc2)o1)C1CCCCC1	0
CC(Sc1n[nH]c(=O)[nH]c1=O)C(=O)OCc1ccccc1 (centres undefined)	2
Cc1cc(S(=O)(=O)NC2CCCCC2)ccc1OCC(=O)NCc1ccccn1	0
COc1cccc(N2C(=O)N(c3ccccc3Cl)C3CS(=O)(=O)CC32)c1 (centres undefined)	3
CCOCCCNC(=O)c1ccc2c(c1)ncn2C1CCCC1	5
O=C(O)c1cnn2c1NC(c1ccc(F)cc1)CC2C(F)(F)F (centres undefined)	2
O=C1CC(N2CCN(c3cccc(C(F)(F)F)c3)CC2)C(=O)N1c1ccccc1 (centres undefined)	0
CCC(=O)n1nc(-c2ccco2)nc1N	0
O=C(OCN1C(=O)c2ccccc2C1=O)C1CCCCC1	1
O=C(O)CCCc1nc(-c2ccccc2)no1	0
CC(=O)Nc1ccc(-c2nn[nH]n2)cc1Cl	0
